Where a structure was tested more than once in an assay, its records may differ in their call. Activity calls are given as the source filed them. Rule for the calls: active = hit-call score of the fitted dose curve at least 0.9, where 1 is the maximum; inactive = score below 0.9.
read-out: Interferon-gamma inducible Protein 10 (IP10), CXCL10 (gene 3627); experiment: BSK_BE3C_IP10: BioMAP Diversity Plus: BE3C Assay for Interferon-gamma inducible Protein 10 (IP10) Biomarker Activity (AID 2283034); settings: primary human bronchial epithelial cells; actives raise or lower the signal
Method: BSK_BE3C is a cell-based, multiplexed-readout assay that uses bronchial epithelial cell, a human lung primary cell, with measurements taken at 24 hours after chemical dosing in a 96-well plate.BSK_BE3C_IP10 is an assay component measured in the BSK_BE3C assay. It measures IP-10 antibody related to regulation of gene expression using ELISA technology.Data from the assay component BSK_BE3C_IP10 was analyzed into 1 assay endpoint. This assay endpoint, BSK_BE3C_IP10, was analyzed with bidirectional fitting relative to DMSO as the negative control and baseline of activity. Using a type of binding reporter, gain or loss-of-signal activity can be used to understand changes in the signaling as they relate to the gene CXCL10. Furthermore, this assay endpoint can be referred to as a primary readout, because this assay has produced multiple assay endpoints where this one serves a signaling function. To generalize the intended target to other relatable targets, this assay endpoint is annotated to the cytokine intended target family, where the subfamily is chemotactic factor.
The levels of cell surface (or secreted, indicated by the prefix "s") biomarker endpoints were measured by ELISA. Overt cytotoxicity to cells in confluent adherent cultures (all systems other than the BT system) was assessed by measuring total protein levels using sulforhodamine B (SRB) staining in parallel cultures at the time of biomarker measurements, indicated as SRB endpoints. For proliferation assays for adherent cell types, individual cell types are cultured at sub-confluence and relative cell numbers quantified by SRB staining at time points optimized for each system (48 h: 3C and CASM3C systems; 72 h: BT and HDF3CGF systems; 96 h: SAg system). SRB was performed by staining cells with 0.1% SRB after fixation with 10% TCA and reading wells at 560 nm.Viability and proliferation of PBMC (T cells) was quantified by Alamar Blue reduction for the SAg and BT systems. For PBMC viability (referred to as PBMC Cytotoxicity within the assay endpoint names), cells were plated (75,000/well in a 96-well plate) and then chemical samples added for 1 h before addition of activators, SEB and TSST-1 (20 ng/mL final concentration each). Cells were incubated for 90 h. Then, Alamar Blue (20 uL/well) (Invitrogen, Cat DAL1100) was added for 6 h, and the plates were read with a fluorescence microplate reader at 546/580 nm (excitation/emission). For PBMC proliferation, cells were plated and activated as above but incubated for only 16 h prior to addition of Alamar Blue. Plates were read after 6 h.

SMILES | outcome | AC50
CCN(CC)C(=O)SCc1ccc(Cl)cc1 | inactive | 
Cc1cc(C)nc(NC(=O)NS(=O)(=O)c2ccccc2C(=O)OC2COC2)n1 | inactive | 
OCCOc1ccccc1 | inactive | 
C[C@H]1[C@H](c2ccc(Cl)cc2)SC(=O)N1C(=O)NC1CCCCC1 | inactive | 
ClC1C(Cl)C(Cl)C(Cl)C(Cl)C1Cl (stereo not given) | inactive | 
CCOCN(C(=O)CCl)c1c(C)cccc1CC |  | 16.5 µM (active)
COC(=O)c1ccccc1S(=O)(=O)NC(=O)Nc1nc(C)nc(OC)n1 | inactive | 
Clc1ccccc1-c1nnc(-c2ccccc2Cl)nn1 | inactive | 
CCOc1nc(NC)nc(NC(=O)NS(=O)(=O)c2ccccc2C(=O)OC)n1 | inactive | 
O=C(O)COc1ccc(Cl)cc1Cl | inactive | 
O=C(O)C(F)(F)C(F)(F)C(F)(F)C(F)(F)C(F)(F)C(F)(F)C(F)(F)F | inactive | 43.9 µM (active) [middle of 4 runs]
O=C(O)CCCOc1ccc(Cl)cc1Cl | inactive | 
O=[N+]([O-])c1c(Cl)c(Cl)c(Cl)c(Cl)c1Cl | inactive | 
[2H]C1([2H])[n+]2ccccc2-c2cccc[n+]2C1([2H])[2H] | inactive | 
CCC(C)(NC(=O)c1cc(Cl)c(C)c(Cl)c1)C(=O)CCl (stereo not given) |  | 34 µM (active)
CC(C)(C)C(O)C(Oc1ccc(Cl)cc1)n1cncn1 (stereo not given) | inactive | 
COP(=O)(OC)OC=C(Cl)Cl | inactive | 
COP(=S)(OC)Oc1ccc(SC)c(C)c1 | inactive | 
CCS(=O)(=O)c1cccnc1S(=O)(=O)NC(=O)Nc1nc(OC)cc(OC)n1 | inactive | 
COC(=O)c1ccccc1CS(=O)(=O)NC(=O)Nc1nc(OC)cc(OC)n1 | inactive | 

SMILES | outcome | AC50
CCCN(CCOc1c(Cl)cc(Cl)cc1Cl)C(=O)n1ccnc1 |  | 29.9 µM (active)
CCOC1Oc2ccc(OS(C)(=O)=O)cc2C1(C)C (stereo not given) | inactive | 
CC(C)(C)C(O)/C(=C\c1ccc(Cl)cc1Cl)n1cncn1 (stereo not given) |  | 31.1 µM (active)
C#CCN1C(=O)COc2cc(F)c(N3C(=O)C4=C(CCCC4)C3=O)cc21 | inactive | 
COC(=O)c1ccccc1S(=O)(=O)NC(=O)N(C)c1nc(C)nc(OC)n1 | inactive | 
CC1(C)C(C=C(Cl)Cl)C1C(=O)OC(C#N)c1ccc(F)c(Oc2ccccc2)c1 (stereo not given) | inactive | 
O=C(NC(=O)c1c(F)cccc1F)Nc1ccc(OC(F)(F)C(F)OC(F)(F)F)c(Cl)c1 (stereo not given) | inactive | 
CCC(C)(C)C(=O)OC1=C(c2ccc(Cl)cc2Cl)C(=O)OC12CCCCC2 |  | 31.3 µM (active)
COc1nn(CSP(=S)(OC)OC)c(=O)s1 | inactive | 
O=S(=O)(O)C(F)(F)C(F)(F)C(F)(F)C(F)(F)C(F)(F)C(F)(F)C(F)(F)C(F)(F)F |  | 17.3 µM (active) [middle of 7 runs]
Oc1cc(Cl)ccc1Oc1ccc(Cl)cc1Cl |  | 29.3 µM (active) [middle of 4 runs]
CNC(=O)CSP(=S)(OC)OC | inactive | 
CCC(C)Nc1c([N+](=O)[O-])cc(C(C)(C)C)cc1[N+](=O)[O-] (stereo not given) | inactive | 
Oc1ccc(Cl)cc1Cc1ccccc1 |  | 35.3 µM (active) [middle of 7 runs]
CC(C)N(C(=O)COc1nnc(C(F)(F)F)s1)c1ccc(F)cc1 | inactive | 
CNC(=O)Oc1ccccc1OC(C)C | inactive | 
Cc1[nH]c(=O)n(C(C)(C)C)c(=O)c1Cl | inactive | 
CC1(c2ccc(Oc3ccccc3)cc2)OC(=O)N(Nc2ccccc2)C1=O (stereo not given) |  | 15 µM (active)
N#CN | inactive | 
